Pf growth 48h: Primary qHTS for delayed death inhibitors of the malarial parasite plastid, 48 hour incubation; Potency, µM (doses to about 28.7 µM), hits mostly inhibitors; AID 504832, 2011; hit rate 5.9% among 310,000; P. falciparum luciferase growth in erythrocytes, 48 h; active = well fitted inhibition curve with a large enough effect; inconclusive = small, poorly fitted or top-dose-only effect, or another doubt; inactive = no such curve, though single readings can be large or run the other way
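Read-out is firefly luciferase luminescence from an integrated reporter in P. falciparum, so falling signal marks reduced parasite growth. Infected erythrocytes were at 2% hematocrit and 0.1% parasitemia (final) in Albumax-supplemented RPMI 1640.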
CHX counter: Cycloheximide Counterscreen for Small Molecule Inhibitors of Shiga Toxin. max response, %. cell reporter, cycloheximide protein synthesis inhibition counterscreen. AID 2314, 2010. hit rate 12% among 300,000; in the data active = max response mostly above about 13%, no sharp cut-off; inactive = mostly below about 14%; also: read at 38.3 µM for the half of the compounds with a filed dose
NS1 inh: qHTS Assay for Inhibitors of Influenza NS1 Protein Function. Potency, µM (series often up to 46.1 µM). AID 2326, 2010. hit rate 0.4% among 270,000; also: actives are rising curves; nearly all actives have a fitted effect of over 50% in size
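A cell-based growth assay was used: compounds that relieve NS1-induced slow growth of budding yeast raise OD600. Assay medium was yeast nitrogen base with ammonium sulphate and -URA supplement, pH 6.0, with 2% galactose.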
SARS PLpro yeast: qHTS of Yeast-based Assay for SARS-CoV PLP; S. cerevisiae expressing SARS-CoV PLpro, growth rescue; Potency, µM (highest dose often 32.9 µM), actives largely listed as activators; hit rate 0.19% among 330,000; AID 485353, 2010; also: nearly all actives have a fitted effect of over 55% in size
Shiga inhibitor: A qHTS for Small Molecule Inhibitors of Shiga Toxin | inhibition, % at 38.7 µM | AID 2315, 2010 | Vero cells, Shiga toxin protein synthesis inhibition reporter | hit rate 9.2% among 290,000; in the data active = inhibition mostly above about 28%, no sharp cut-off; inactive = mostly below about 43%
Pf growth 96h: Primary qHTS for delayed death inhibitors of the malarial parasite plastid, 96 hour incubation; hit rate 6.9% among 320,000; AID 504834, 2011; Potency, µM (titrated, usually from 28.7 µM), actives largely listed as inhibitors; P. falciparum luciferase reporter growth, 96 h; active = well fitted inhibition curve with a large enough effect; inconclusive = small, poorly fitted or top-dose-only effect, or another doubt; inactive = no such curve, though single readings can be large or run the other way
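P. falciparum expressing integrated firefly luciferase grown in erythrocytes (2% hematocrit, 0.05% parasitemia final) with compounds for 96 hours at 37 C, 5% CO2. Growth inhibition read as loss of luminescence after adding luciferase detection reagent.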
Flu NS1 inh: Assay for Inhibitors of Influenza NS1 Protein Function: Hit Validation. shares compounds with NS1 inh. influenza NS1 function cell assay, 15-point titration. activity change, negative = inhibition, % at 32.9 µM. 1,400 tested, under 10 active
Flu PR8 replic: Assay for Inhibitors of Influenza NS1 Protein Function: Influenza virus replication assay in MDCK cells infected with virus A/PR/8/34; hit rate 30% among 95; MDCK infected influenza A/PR/8/34, virus titer TCID50; active compounds read low; AID 504647, 2011; shares compounds with NS1 inh; virus titer (log TCID50), log10 TCID50 at 5 µM; call rule not given here
A number is an active result; - = inactive; ? = inconclusive; . = no result given; [ ] = dose if it differs, or a comment. A selection: hits, their analogues and other compounds. The true share with any hit is near 21%. Unless noted, calls follow the shape of the full dose curve.

SMILES	Pf growth 48h	CHX counter	NS1 inh	SARS PLpro yeast	Shiga inhibitor	Pf growth 96h	Flu NS1 inh	others
Cc1onc(-c2ccccc2)c1C(=O)Nc1nnc(N(C)Cc2ccccc2)s1	.	-	7.9µM	-	-	-	-
O=C(CSc1nnc(-c2cc3ccccc3cc2O)n1Cc1ccco1)c1ccc(F)cc1	.	-	8.9µM	-	-	?	-
O=C(N/N=C/CCc1ccccc1)c1ccc(CN2c3cccc4cccc(c34)S2(=O)=O)cc1	-	-	8.9µM	?	-	-	-
COc1ccccc1NS(=O)(=O)c1cccc(C(=O)N/N=C/c2c(C)nn(-c3ccccc3)c2N2CCCC2)c1	?	-	11µM	-	-	?	-
COc1ccc(NS(=O)(=O)c2ccc(OC)c(NC(=O)CCC3CCCC3)c2)cc1	-	-	?	-	-	-	-
O=C(COC(=O)c1ccc(O)cc1O)NC1CCCCCC1	-	.	.	-	.	?	.
Cc1nnc(NC2(C(F)(F)F)C(=O)Nc3c2c(=O)n(C)c(=O)n3C)s1 (stereo not drawn)	-	-	?	-	-	?	-
CCCn1nnnc1NC(=O)c1ccc2ccccc2c1	-	-	-	-	-	?	.
CCn1c(SCC(=O)Nc2cccc(O)c2)nc2c1c(=O)n(C)c(=O)n2C	-	-	-	-	-	?	.
Clc1cccc(CN2CCC(Cc3ccccc3)CC2)c1	-	-	?	-	-	-	-
CC(O)/C=C/c1cccc[n+]1C (stereo not drawn)	?	-	13µM	-	-	?	-
O=C(CSc1nc2ccccc2c(=O)n1-c1ccccc1Cl)Nc1cccc(S(=O)(=O)N2CCOCC2)c1	?	-	11µM	-	-	-	-	Flu PR8 replic=6.7
O=C(O)CC(c1cccc2ccccc12)N1Cc2ccccc2C1=O (stereo not drawn)	?	-	?	-	-	?	-
COc1cccc(CN(C(=O)Cc2c[nH]c3ccccc23)C(C(=O)NC2CCCCC2)c2cccs2)c1 (stereo not drawn)	9.3µM	-	7.1µM	-	-	12µM	-
CCOc1ccc(-n2c(SCC(=O)Nc3ccc4c(c3)OCO4)nc3ccccc3c2=O)cc1	?	-	-	-	-	-	.
CNCCCCOc1ccc(C(C)(C)C)cc1Cl	?	-	-	-	-	-	.
Cc1noc(C)c1NC(=O)N(C)C[C@H]1Oc2ccc(NC(=O)c3ccncc3)cc2C(=O)N([C@H](C)CO)C[C@@H]1C	.	.	.	-	.	.	.
CCc1ccc(NC(=O)C2CCN(S(=O)(=O)c3ccc4c(c3)CC(C)N4C(C)=O)CC2)cc1 (stereo not drawn)	?	-	-	-	-	?	.
CNC(=O)c1ccccc1S(=O)(=O)c1ccccc1C#N	?	-	?	-	-	?	-
CC1(C)O[C@H]2CC(=O)OC[C@]23[C@H]2CC[C@@]4(C)[C@H](c5ccoc5)OC(=O)[C@H]5O[C@]54[C@]2(C)[C@@H](O)C[C@@H]13	-	.	.	-	.	-	.
Cc1cc(NC(=O)COC(=O)CCNS(=O)(=O)c2cccc(C(F)(F)F)c2)no1	-	-	-	-	-	-	.
COc1ccc(CNC(=O)C2CCN(S(=O)(=O)N3CCCC3)CC2)c(OC)c1	-	-	?	-	-	-	-
Cc1nc2sc(C(N)=O)c(N)c2c2c1CCCC2	-	-	-	-	-	-	.
Cc1cc(C)n2c(SCC(=O)N3CCN(S(=O)(=O)c4ccc(Cl)cc4)CC3)nnc2n1	?	-	10µM	-	-	?	-
CCCCn1c(C)cc2c(c1=O)C1O[C@](c3ccsc3)(Cc3ccccc31)O2	?	-	-	-[6.58 µM]	-	-[5.75 µM]	.
SMILES	Pf growth 48h	CHX counter	NS1 inh	SARS PLpro yeast	Shiga inhibitor	Pf growth 96h	Flu NS1 inh	others
O=C(Nc1ccc(NC(=O)c2ccncc2)cc1)c1ccncc1	-	-	-	-	-	-	.
O=C(COC(=O)c1ccc(Cl)cc1)NC1CCCCCC1	-	.	.	-	.	-	.
COc1ccc(-n2c(SCC(=O)N3CCCCC3)nc(O)cc2=O)cc1	?	-	11µM	-	-	-	?	Flu PR8 replic=-
NC(=O)c1cc(S(=O)(=O)N2CCCC2)ccc1OCCOc1ccccc1	?	.	.	-	.	?	.
Cc1cc(C)n2nc(SCC(=O)Nc3c(C)n(C)n(-c4ccccc4)c3=O)nc2n1	-	-	5µM	-	-	?	-
Cc1ccc(S(=O)(=O)Nc2ccc(-c3csc(-c4ccccc4)n3)cc2)cc1	-	-	-	-	-	-	.
COC(=O)c1ccc(N2NC(=O)/C(=C/c3cc(OC)c(O)c(OC)c3)C2=O)cc1	-	-	3.5µM	-	-	-	-
CCCCCCc1nc2ccccc2c(=O)n1NC(=O)c1c(O)c2c(n(CC(C)C)c1=O)CCCC2	-	-	0.4µM	-	-	?	-
CN1C(=O)N(C)C(=O)C2(Sc3ccccc3C2=O)C1=O	.	-	-	-	-	-	.
Cc1ccccc1-n1c(=O)cc(NCc2ccc3c(c2)OCO3)[nH]c1=O	9.3µM	-	?	-	-	?	-
COc1ccc2nc(NCCO)[nH]c2c1	-	-	-	-	-	?	.
Cc1ccc(NS(=O)(=O)c2cccc(C(=O)NCC(c3ccc(F)cc3)N3CCOCC3)c2)cc1 (stereo not drawn)	?	.	.	-	.	?	.
Cc1ccc2nc(-c3cccc(S(=O)(=O)N4CCCC4)c3)cn2c1	-	17	?	-	-	-	-
C[C@@H]1NC(=O)N(CCCn2ccnc2)C1=O	-	-	-	-	-	-	.
COc1ccccc1Nc1nc(-c2sc(NC(=O)c3ccc([N+](=O)[O-])cc3)nc2C)cs1	?	-	-	-	-	?	.
CCOC(=O)C1CCN(C(=O)CS(=O)Cc2nc(-c3ccc(C)cc3)oc2C)CC1 (stereo not drawn)	.	-	11µM	-	-	-	-	Flu PR8 replic=-
Cc1ccc(S(=O)(=O)CCC(=O)OCC(=O)N2CC(=O)Nc3ccccc32)cc1	-	-	?	-	-	-	-
S=C1c2ccccc2CN1c1ccccc1	-	60	?	-	75	-	-
Cc1ccc(C)c(OCCC(=O)NCCc2ccc(S(N)(=O)=O)cc2)c1	-	-	-	-	-	-	.
